The source of these data is PubChem BioAssay AID651599 (National Center for Advancing Translational Sciences (NCATS), 2012).

Structures are written as SMILES. Inconclusive results are not listed. Unmarked numbers belong to inactive results. Activity calls are given as the source filed them. The call rests on the fitted dose curve; in most records, active means well fitted inhibition curve with a large enough effect; inconclusive means small, poorly fitted or top-dose-only effect; inactive means no such curve, though single readings can be large or run the other way.
On the % scale 0 is the no-effect control and ±100 the full control effect; potency means the concentration at half of the fitted maximal effect.

Tumor susceptibility gene 101 protein (Homo sapiens), sequence (Q99816 whole entry, looked up, the tested form may be a part): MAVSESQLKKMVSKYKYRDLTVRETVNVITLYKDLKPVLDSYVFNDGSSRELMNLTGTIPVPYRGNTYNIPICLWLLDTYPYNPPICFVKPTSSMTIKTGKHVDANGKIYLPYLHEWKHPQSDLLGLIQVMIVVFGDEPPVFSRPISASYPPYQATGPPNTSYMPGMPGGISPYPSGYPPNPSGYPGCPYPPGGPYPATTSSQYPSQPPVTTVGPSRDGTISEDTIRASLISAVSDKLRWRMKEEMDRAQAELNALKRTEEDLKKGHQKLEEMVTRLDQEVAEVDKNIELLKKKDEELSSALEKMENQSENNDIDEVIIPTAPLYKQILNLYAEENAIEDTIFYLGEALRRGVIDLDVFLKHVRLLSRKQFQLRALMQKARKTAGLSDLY

The target of this assay is Tumor susceptibility gene 101 protein (Homo sapiens) (UniProt Q99816). In words: qHTS Assay for Iinhibitors of HIV-1 Budding by Blocking the Interaction of PTAP/TSG101: Hit Validation in TR assay. The conditions noted are these: Tsg101 binding domain + Texas Red-labeled PTAP peptide, fluorescence polarization, 20 min; series mostly up to 57.5 µM; activity change, negative = inhibition: at the top concentration. From the text:
Stages of the HIV-1 replication cycle, specifically virus assembly and release, provide underexploited targets for the development of novel antiviral inhibitors. The late stages of HIV-1 replication are mediated by the Gag precursor protein, Pr55Gag. Expression of Pr55Gag is both necessary and sufficient for the production of virus-like particles from Gag-expressing cells. The Gag protein hijacks key host proteins involved in endocytic machinery of the host cell to promote endosomal processing and viral budding. The budding process requires a direct interaction between a […] (PTAP) motif in the p6 domain of Gag and the cellular endosomal sorting protein known as Tsg101. In this way, the Gag PTAP motif promotes the host cells to recruit viral particles to the plasma membrane where the new viral particles are released, effectively turning the host cells into viral factories. A fluorescence anisotropy assay has been developed to quantitatively measure the PTAP-Tsg101 interaction which can be used to screen for inhibitors of this interaction.
This hit validation assay is similar to the primary assay but uses the Texas Red label instead of FITC.
NIH Molecular Libraries Probe Production Network [MLPCN]
NIH Chemical Genomics Center [NCGC]
PI Name: Dr. Eric Freed, NCI
Two uL of the Tsg101 binding domain in buffer (10 mM HEPES pH 7.5; 0.15 M NaCl, 0.01% Tween 20; 3 mM EDTA;0.1 mM TCEP) was dispensed into Greiner black MB 1536-well plates (final concentration 10 uM). Then, 23 nL of compounds or DMSO were delivered to each well using a pin tool. Finally, 2 uL of a TR-labeled peptide containing the PTAP motif (1) in the same buffer was dispensed (50 nM final concentration) and the binding was allowed to proceed for 20 min. at r.t. Fluorescent polarization was determined using TR excitation and polarized emission filters on a Perkin Elmer Viewlux.
Keywords: Tsg101, PTAP, Gag, HIV, fluorescent polarization, MLSMR, MLPCN, NIH Roadmap, qHTS, NCGC
For the compound `CCN(CC)CCCNc1ccc2ncn3c4ccc(O)cc4c(=O)c1c23`, the “activity change, negative = inhibition” value is 2.6%.

As to `O=C1Nc2ccccc2/C1=C/c1cnc(-c2ccccc2)[nH]1`, the “activity change, negative = inhibition” value was -19.2%.

Consider `Cc1cc[n+](-c2[nH]c(=O)sc2/C=N/NC([S-])=Nc2ccccc2)cc1`, for which the “activity change, negative = inhibition” value is -24.2%.

In the case of `N=c1c(S(=O)(=O)c2ccc(Br)cc2)cc2c(=O)n3ccccc3nc2n1Cc1ccccc1`, the “activity change, negative = inhibition” value was -0.502%.

For `Nc1c(C(=O)c2cccs2)sc2nsc(SCCN3CCCCC3)c12`, the “activity change, negative = inhibition” value was 11%.

For the compound `Nc1ccc2c3c(cccc13)C(=O)N(c1ccccc1)C2=O`, the “activity change, negative = inhibition” value was -2.6%.

With `Cc1nc(Nc2ccc(S(=O)(=O)N3CCCCC3C)cc2)c2nnn(Cc3ccccc3)c2n1` (stereo not given), the “activity change, negative = inhibition” value was 0.993%.

In the case of `COc1ccc(-c2onc3ccc(C(C)=O)cc23)cc1`, the “activity change, negative = inhibition” value is -8.57%.

Regarding `N#Cc1ccsc1NC(=O)CSc1nncs1`, the “activity change, negative = inhibition” value is 10.2%.

As to `Cn1c(=O)c(N)c2c3c(c(Br)ccc31)C(=O)c1ccccc1-2`, the Potency is 18.3 µM (active).

For `O=C1/C(=N\S(=O)(=O)c2cccs2)C([n+]2cccc(Cc3ccccc3)c2)=C([O-])c2ccccc21`, the “activity change, negative = inhibition” value was 2.05%.

With `CCc1ccc[n+](-c2[nH]c(=O)sc2/C=N/NC([S-])=Nc2ccccc2)c1`, the “activity change, negative = inhibition” value is -11.3%.

Turning to `Cc1c2ccccc2nc2c(F)c(N(C)C)c(F)c(F)c12`, the “activity change, negative = inhibition” value was -4.14%.

Consider `Fc1ccc(C2=CC(c3ccc(Br)o3)n3ncnc3N2)cc1` (stereo not given), for which the “activity change, negative = inhibition” value is 0.977%.

Turning to `O=[N+]([O-])c1cc(Cl)c2cccnc2c1O`, the “activity change, negative = inhibition” value is -23.7%.

For the compound `CC1(C)CC(=O)C2=C(C1)OC(N)=C(C#N)C2c1cc2c(cc1[N+](=O)[O-])OCO2` (stereo not given), the “activity change, negative = inhibition” value was -1.84%.

In the case of `CCCn1nc(-c2ccccc2)c2nc3ccccc3nc21`, the “activity change, negative = inhibition” value is 11.5%.

Consider `COc1ccc(/C=C2/N=C(c3cccs3)OC2=O)cc1OC(C)C`, for which the “activity change, negative = inhibition” value is 9.72%.

Regarding `CCc1cccc(CC)c1NC(=O)CSc1nnc(C2CC2)n1C`, the “activity change, negative = inhibition” value was 11.1%.

With `CCSc1nnc(-c2sc3nnc(-c4ccccc4)c(-c4ccccc4)c3c2N)o1`, the “activity change, negative = inhibition” value is -22.1%.

Take `O=S(=O)(Nc1cccc(-c2ccc(N3CCCCCC3)nn2)c1)c1cccc(F)c1`: the “activity change, negative = inhibition” value is 11.7%.

For the compound `Cc1cc(Br)ccc1NC(=O)c1sc2nc3n(c(=O)c2c1C)CCCC3`, the “activity change, negative = inhibition” value was 0.794%.

Consider `O=c1nc2c(O)cccn2c2c1c(=O)[nH]c1ccccc12`, for which the “activity change, negative = inhibition” value was 8.39%.

On to `CCCN1CCN(S(=O)(=O)c2cn(C)nc2C)CC1`, for which the “activity change, negative = inhibition” value was -28.3%.

Turning to `CCN(CC)S(=O)(=O)c1ccc(C(=O)/C=C/c2ccc(-c3ccc([N+](=O)[O-])cc3)o2)cc1`, the “activity change, negative = inhibition” value was 25.5%.

As for `Cn1cc(/C=C(\C#N)C(=O)Nc2ccccc2O)c2ccccc21`, the “activity change, negative = inhibition” value is -5.56%.

As for `COc1cc2c(cc1OC)-c1cc3ccc4c(c3c[n+]1CC2)OCO4`, the “activity change, negative = inhibition” value was -22.7%.

`CC[C@@]1(C(=O)OC)N[C@H](CN(C)C(=O)c2ccc(C)cc2)[C@@H]2C(=O)N(Cc3ccccc3)C(=O)[C@@H]21`: the “activity change, negative = inhibition” value was -6.86%.

`COc1cccc2c1C(=O)c1c(O)c3c(c(O)c1C2=O)CC(O)(C(C)=O)CC3OC1CC(O)C(O)C(C)O1` (stereo not given): the “activity change, negative = inhibition” value is -16.2%.

Consider `CC(C)c1cc(=O)oc2c3c4c(cc12)CCCN4CCC3`, for which the “activity change, negative = inhibition” value was 5.05%.

Regarding `CCCCCCn1c(=O)[nH]c2nc3cc(N)ccc3nc2c1=O`, the “activity change, negative = inhibition” value was -0.647%.

For `COc1ccc(CNC(=O)C(C#N)c2nc3ccccc3nc2N2CCCC2)cc1` (stereo not given), the “activity change, negative = inhibition” value is -4.78%.

For `COc1ccc(OC)c(-c2c3cc(O)c(=O)cc-3oc3cc(O)c(O)cc23)c1`, the Potency was 32.6 µM (active).

As to `CC(=O)Nc1ccc(Nc2c3c4c(cccc4n(C)c2=O)C(=O)c2ccccc2-3)cc1`, the “activity change, negative = inhibition” value is -28.2%.

For `Oc1c(C=Nc2ccccc2)sc2ccccc12`, the Potency was 36.6 µM (active).

Consider `Cc1cccc(-n2c(O)c(C=Nc3ccc4c(c3)OCO4)c3ccccc3c2=O)n1`, for which the “activity change, negative = inhibition” value is -17.9%.

As to `CCOC(=O)/C(C#N)=C\c1ccc(N2CCN(C/C=C/c3ccccc3)CC2)cc1`, the “activity change, negative = inhibition” value is 11.5%.

For `CCN1CC=C2C(C#N)=C(N)C(C#N)(C#N)[C@H](c3cccc(OC)c3OC)[C@H]2C1`, the “activity change, negative = inhibition” value is -12.5%.

For `O=C1NC(c2ccco2)Nc2sc3c(c21)CCN(Cc1ccccc1)C3` (stereo not given), the “activity change, negative = inhibition” value was 14.1%.

On to `CC(C)(C)N=Cc1c(O)ccc2oc3c(c12)CCCC3`, for which the “activity change, negative = inhibition” value was -591% [at 57.5 µM, above what the read-out allows, likely interference].
